Experimental findings from PubChem BioAssay (NCI) are described below.

What all share (experiment): NCI-60 one-dose screen, 48 h (100 = growth as untreated, 0 = no growth, -100 = all killed)
One test concerns SR leukemia. The conditions noted are these: 10 µM unless noted.
The subject of another test is RPMI-8226 leukemia. Conditions: 10 µM unless noted.
The next test deals with OVCAR-8 ovarian. Conditions: 10 µM unless noted.
A further test deals with OVCAR-5 ovarian. Conditions: 10 µM unless noted.
In the next test the test system is OVCAR-4 ovarian. Conditions: 10 µM unless noted.
The test system of the next test is SK-OV-3 ovarian. The conditions noted are these: 10 µM unless noted.
The test system of a further test is IGROV1 ovarian. The conditions noted are these: 10 µM unless noted.
In another test the test system is OVCAR-3 ovarian. Conditions: 10 µM unless noted.
The test system of another test is NCI/ADR-RES ovarian. The conditions noted are these: 10 µM unless noted.
The test system of the next test is T-47D breast. The conditions noted are these: 10 µM unless noted.
In a further test the test system is BT-549 breast. Conditions: 10 µM unless noted.
Another test concerns MDA-MB-435 melanoma. Conditions: 10 µM unless noted.
For another test, the system named is SW-620 colon. The conditions noted are these: 10 µM unless noted.
The test system of the next test is MCF7 breast. The conditions noted are these: 10 µM unless noted.
For another test, the system named is HCT-116 colon. Conditions: 10 µM unless noted.
In another test the test system is HCC-2998 colon. Conditions: 10 µM.
Another test concerns KM12 colon. The conditions noted are these: 10 µM unless noted.

About 83,000 compounds went through this panel and 20% of them were active in at least one assay; those are over-represented in the sample as a whole.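 Note: values are percent growth. 100 is the growth of untreated cells, values between 100 and 0 indicate rising inhibition; between -100 and 0 indicates cell death.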 Values without a mark were called inactive. The source made the active and inactive calls. The calls were made as follows: active = growth percent below 10; inactive = the rest.

Regarding `CS(=O)(=O)N1CCN(Cc2cc3nc(-c4cccc5[nH]ncc45)nc(N4CCOCC4)c3s2)CC1`, the growth in the test with SR leukemia is 18.6%; with RPMI-8226 leukemia, 25%; with OVCAR-8 ovarian, 27%; in the test with OVCAR-5 ovarian, 20.5%; in the test with OVCAR-4 ovarian, 47.8%; with SK-OV-3 ovarian it was -18.4% (active). Also, the growth is -28.4% (active) in the test on IGROV1 ovarian; 14.5% with OVCAR-3 ovarian; 32.1% in the test on NCI/ADR-RES ovarian; -21.7% (active) in the test on T-47D breast; 18.2% with BT-549 breast; 22.4% in the test on MDA-MB-435 melanoma. Further, the growth is 38.8% in the test with SW-620 colon; 5.28% (active) in the test on MCF7 breast; 28.3% in the test with HCT-116 colon; 22.8% in the test with HCC-2998 colon; 16.3% in the test on KM12 colon.
`Cc1cccc(Cl)c1NC(=O)c1cnc(Nc2cc(N3CCOCC3)cc(S(C)(=O)=O)c2)s1`: the growth with SR leukemia is 43.3%; in the test on RPMI-8226 leukemia, 70.5%; in the test with OVCAR-8 ovarian it was -2.17% (active); in the test on OVCAR-5 ovarian it was 15.6%; in the test on OVCAR-4 ovarian, 53.8%; in the test on SK-OV-3 ovarian, -23.8% (active). Moreover, the growth was -49.1% (active) in the test on IGROV1 ovarian; 32.1% in the test on OVCAR-3 ovarian; 64.4% in the test on NCI/ADR-RES ovarian; -15.6% (active) in the test on T-47D breast; 66.7% with BT-549 breast; 69.9% in the test with MDA-MB-435 melanoma. For the same molecule, the growth was 113% in the test on SW-620 colon, 65% with MCF7 breast, 13.2% in the test with HCT-116 colon and 87.8% with KM12 colon.
For the molecule `COc1cc2c(cc1OCCCN1Cc3ccc(OCCCCC(=O)N4CCC(CCN5CCCC5)CC4)cc3C1)N=C(N)C21CCCC1`, the growth was 1.87% (active) in the test on SR leukemia; 62.6% in the test on RPMI-8226 leukemia; 97.9% in the test with OVCAR-8 ovarian; 102% in the test on OVCAR-5 ovarian; 77% in the test with OVCAR-4 ovarian; 71.7% with SK-OV-3 ovarian. Besides, the growth in the test on IGROV1 ovarian is 83%; in the test with OVCAR-3 ovarian, 99.2%; in the test on NCI/ADR-RES ovarian it was 107%; in the test with T-47D breast it was 56.2%; with BT-549 breast, 63.4%; with MDA-MB-435 melanoma, 81.5%. In addition, the growth is 66.4% with SW-620 colon; 58.5% in the test on MCF7 breast; 68.1% with HCT-116 colon; 101% in the test with HCC-2998 colon; 78.5% with KM12 colon.
Consider `C[C@@H]1COC(Nc2ccc3ncnc(Nc4ccc(OCc5nccs5)c(Cl)c4)c3c2)=N1`, for which the growth with SR leukemia is 17.6%; with RPMI-8226 leukemia, 18.8%; in the test on OVCAR-8 ovarian it was 10.4%; in the test on OVCAR-5 ovarian, 59.6%; with OVCAR-4 ovarian, 25.3%; in the test with SK-OV-3 ovarian it was -3.87% (active). The growth is 0.932% (active) in the test on IGROV1 ovarian; 31.7% in the test with OVCAR-3 ovarian; 9.99% (active) in the test with NCI/ADR-RES ovarian; -17.5% (active) in the test on T-47D breast; 1.81% (active) in the test with BT-549 breast; 50.1% with MDA-MB-435 melanoma. Moreover, the growth was 76.8% in the test on SW-620 colon; 45.1% with MCF7 breast; 30.1% in the test with HCT-116 colon; 46.9% with HCC-2998 colon; 18.5% with KM12 colon.
Turning to `CNC(=O)c1cc(Oc2ccc(NC(=O)Nc3ccc(Cl)c(C(F)(F)F)c3)c(F)c2)ccn1`, the growth is -32.6% (active) in the test on SR leukemia; -34% (active) in the test with RPMI-8226 leukemia; -1.84% (active) in the test with OVCAR-8 ovarian; 3.12% (active) in the test with OVCAR-5 ovarian; 8.63% (active) with OVCAR-4 ovarian; -16.7% (active) in the test with SK-OV-3 ovarian. In addition, the growth in the test on IGROV1 ovarian is -20.8% (active); with OVCAR-3 ovarian it was 0.719% (active); in the test on NCI/ADR-RES ovarian, -14.3% (active); in the test with T-47D breast, -34.5% (active); in the test with BT-549 breast, -31.3% (active); with MDA-MB-435 melanoma, -57% (active). Also, the growth in the test with SW-620 colon is -8.01% (active); in the test with MCF7 breast, -26.6% (active); with HCT-116 colon, -37.3% (active); with HCC-2998 colon, -80.8% (active); with KM12 colon, -32.3% (active).
Turning to `CC(=O)NCC(=O)N1[C@@H]2CC[C@H]1c1ccc(Nc3ncc(C(F)(F)F)c(NC4CCC4)n3)cc12`, the growth in the test with SR leukemia was 2.18% [2.5 µM] (active); in the test with RPMI-8226 leukemia it was 71.4% [2.5 µM]; in the test on OVCAR-8 ovarian, 55.3% [2.5 µM]; in the test on OVCAR-5 ovarian, 32.4% [2.5 µM]; in the test on OVCAR-4 ovarian, 64.4% [2.5 µM]; with SK-OV-3 ovarian, 15.9% [2.5 µM]. Besides, the growth with IGROV1 ovarian is 31.5% [2.5 µM]; in the test on OVCAR-3 ovarian, 67.8% [2.5 µM]; with NCI/ADR-RES ovarian, 59.7% [2.5 µM]; in the test with T-47D breast it was 88.4% [2.5 µM]; in the test with BT-549 breast, 36.3% [2.5 µM]; in the test on MDA-MB-435 melanoma it was 39.9% [2.5 µM]. In addition, the growth in the test on SW-620 colon is 16.3% [2.5 µM]; in the test with MCF7 breast it was 25.1% [2.5 µM]; in the test on HCT-116 colon, 13.4% [2.5 µM]; in the test with KM12 colon, 3.64% [2.5 µM] (active).
For the molecule `CCN1CCN(Cc2ccc(Cc3ncc(F)c(-c4cc(F)c5nc(C)n(C(C)C)c5c4)n3)nc2)CC1`, the growth is -12.4% (active) in the test on SR leukemia; 44.8% in the test with RPMI-8226 leukemia; 68.3% with OVCAR-8 ovarian; 46.5% with OVCAR-5 ovarian; 69.5% with OVCAR-4 ovarian; 22.4% in the test with SK-OV-3 ovarian. In addition, the growth with IGROV1 ovarian was 37.3%; with OVCAR-3 ovarian, 63.2%; with NCI/ADR-RES ovarian, 72.3%; in the test on T-47D breast, 65.2%; in the test on BT-549 breast, 61%; in the test on MDA-MB-435 melanoma, 45.9%. Further, the growth with SW-620 colon was -5.5% (active); with MCF7 breast, 25.1%; in the test on HCT-116 colon, 5.58% (active); with KM12 colon it was 28%.
Turning to `COCC(=O)NC/C=C/c1ccc2ncnc(Nc3ccc(Oc4ccc(C)nc4)c(C)c3)c2c1`, the growth was 22.5% in the test on SR leukemia; 50.6% in the test on RPMI-8226 leukemia; 38.5% in the test with OVCAR-8 ovarian; 21.6% in the test on OVCAR-5 ovarian; 40.1% in the test on OVCAR-4 ovarian; -18.6% (active) in the test with SK-OV-3 ovarian. Also, the growth was -8.37% (active) in the test on IGROV1 ovarian; 63.3% with OVCAR-3 ovarian; 57.1% in the test with NCI/ADR-RES ovarian; -0.662% (active) in the test with T-47D breast; 62% with BT-549 breast; 32.9% with MDA-MB-435 melanoma. The growth in the test on SW-620 colon was 47.9%; in the test on MCF7 breast, 49.1%; in the test with HCT-116 colon, 29.3%; in the test with HCC-2998 colon it was 36.6%; in the test with KM12 colon, 28.8%.
Consider `CC(C)(O)CC(=O)NCCn1ccc2ncnc(Nc3ccc(Oc4cccc(C(F)(F)F)c4)c(Cl)c3)c21`, for which the growth in the test with SR leukemia is 3.05% (active); with RPMI-8226 leukemia it was 11%; with OVCAR-8 ovarian it was 3% (active); with OVCAR-5 ovarian, 3.46% (active); with OVCAR-4 ovarian, 25.6%; in the test with SK-OV-3 ovarian it was -21% (active). Moreover, the growth was -42.6% (active) in the test with IGROV1 ovarian; 32.6% in the test with OVCAR-3 ovarian; 9.15% (active) in the test on NCI/ADR-RES ovarian; -18.8% (active) with T-47D breast; 17.5% with BT-549 breast; 14.3% in the test with MDA-MB-435 melanoma. Also, the growth in the test on SW-620 colon was 14.1%; in the test on MCF7 breast it was 14.3%; in the test on HCT-116 colon, 0.422% (active); in the test on HCC-2998 colon, -27.2% (active); with KM12 colon, 9.88% (active).
